The source of these data is ChEMBL document CHEMBL1961873, “Compounds: GSK PKIS; Assays: Nanosyn kinase panel” (2012).

For assay [1], the target named is T1, Ephrin type-B receptor 2 (Homo sapiens) (UniProt P29323).
T1 sequence (whole entry): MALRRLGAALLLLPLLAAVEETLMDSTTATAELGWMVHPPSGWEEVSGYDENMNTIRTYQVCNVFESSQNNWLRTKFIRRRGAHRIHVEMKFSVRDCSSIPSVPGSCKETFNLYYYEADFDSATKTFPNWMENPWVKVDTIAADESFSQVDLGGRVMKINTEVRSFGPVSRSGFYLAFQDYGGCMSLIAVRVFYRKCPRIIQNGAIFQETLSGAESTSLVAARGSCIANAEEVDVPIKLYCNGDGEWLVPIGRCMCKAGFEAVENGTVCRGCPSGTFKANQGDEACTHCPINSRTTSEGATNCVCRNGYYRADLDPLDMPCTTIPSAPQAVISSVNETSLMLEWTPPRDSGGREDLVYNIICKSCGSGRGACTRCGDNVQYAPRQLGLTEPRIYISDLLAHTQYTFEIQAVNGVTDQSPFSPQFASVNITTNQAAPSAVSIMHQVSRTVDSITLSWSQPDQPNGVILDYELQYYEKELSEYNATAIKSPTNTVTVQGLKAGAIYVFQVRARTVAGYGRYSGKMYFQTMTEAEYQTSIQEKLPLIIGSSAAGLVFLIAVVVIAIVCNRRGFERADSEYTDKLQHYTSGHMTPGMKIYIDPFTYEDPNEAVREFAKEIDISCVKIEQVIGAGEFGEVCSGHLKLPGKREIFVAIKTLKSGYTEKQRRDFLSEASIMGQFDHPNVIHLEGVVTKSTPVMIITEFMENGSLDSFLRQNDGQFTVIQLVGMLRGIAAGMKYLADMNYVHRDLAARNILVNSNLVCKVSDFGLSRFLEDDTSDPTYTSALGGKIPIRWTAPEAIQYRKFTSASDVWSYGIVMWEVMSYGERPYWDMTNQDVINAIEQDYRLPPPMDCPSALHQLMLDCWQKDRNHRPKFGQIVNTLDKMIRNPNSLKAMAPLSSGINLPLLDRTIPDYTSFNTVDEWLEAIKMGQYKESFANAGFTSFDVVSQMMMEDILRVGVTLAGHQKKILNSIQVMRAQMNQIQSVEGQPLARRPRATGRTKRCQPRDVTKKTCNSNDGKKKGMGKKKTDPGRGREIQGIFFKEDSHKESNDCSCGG
The settings on record: at 1 µM.

Assay [2] deals with T2, Ephrin type-B receptor 3 (Homo sapiens) (UniProt P54753).
T2 sequence (whole entry): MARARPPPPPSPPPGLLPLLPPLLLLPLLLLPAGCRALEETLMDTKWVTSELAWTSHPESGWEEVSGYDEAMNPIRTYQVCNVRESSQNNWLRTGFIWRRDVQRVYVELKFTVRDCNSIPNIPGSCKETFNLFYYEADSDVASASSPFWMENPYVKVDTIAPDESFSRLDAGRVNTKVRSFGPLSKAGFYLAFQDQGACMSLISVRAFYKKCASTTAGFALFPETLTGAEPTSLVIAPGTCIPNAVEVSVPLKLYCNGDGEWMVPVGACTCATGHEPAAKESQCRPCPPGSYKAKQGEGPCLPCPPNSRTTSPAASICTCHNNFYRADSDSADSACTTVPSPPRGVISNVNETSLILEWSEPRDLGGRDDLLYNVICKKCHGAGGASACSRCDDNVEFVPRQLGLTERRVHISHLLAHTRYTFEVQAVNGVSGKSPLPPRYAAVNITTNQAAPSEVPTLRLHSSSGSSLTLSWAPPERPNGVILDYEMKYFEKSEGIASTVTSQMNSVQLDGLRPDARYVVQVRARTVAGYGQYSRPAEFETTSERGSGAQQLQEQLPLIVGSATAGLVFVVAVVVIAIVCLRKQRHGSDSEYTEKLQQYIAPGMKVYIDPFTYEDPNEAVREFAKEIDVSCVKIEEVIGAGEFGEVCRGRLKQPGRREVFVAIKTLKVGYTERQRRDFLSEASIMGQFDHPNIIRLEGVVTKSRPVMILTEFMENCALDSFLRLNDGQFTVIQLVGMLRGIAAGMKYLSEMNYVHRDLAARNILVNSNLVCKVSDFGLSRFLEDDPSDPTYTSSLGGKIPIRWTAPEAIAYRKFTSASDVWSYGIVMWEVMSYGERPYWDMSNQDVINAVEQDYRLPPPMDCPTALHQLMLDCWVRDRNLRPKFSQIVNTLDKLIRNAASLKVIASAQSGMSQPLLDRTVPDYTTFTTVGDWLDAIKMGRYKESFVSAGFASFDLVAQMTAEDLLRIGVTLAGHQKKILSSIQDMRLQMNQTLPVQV
The settings on record: at 0.1 µM.

Assay [3] addresses T2, Ephrin type-B receptor 3 (Homo sapiens). The settings on record: at 1 µM.
Assay [4] concerns the target T3, Ephrin type-B receptor 4 (Homo sapiens) (UniProt P54760).
T3 sequence (whole entry): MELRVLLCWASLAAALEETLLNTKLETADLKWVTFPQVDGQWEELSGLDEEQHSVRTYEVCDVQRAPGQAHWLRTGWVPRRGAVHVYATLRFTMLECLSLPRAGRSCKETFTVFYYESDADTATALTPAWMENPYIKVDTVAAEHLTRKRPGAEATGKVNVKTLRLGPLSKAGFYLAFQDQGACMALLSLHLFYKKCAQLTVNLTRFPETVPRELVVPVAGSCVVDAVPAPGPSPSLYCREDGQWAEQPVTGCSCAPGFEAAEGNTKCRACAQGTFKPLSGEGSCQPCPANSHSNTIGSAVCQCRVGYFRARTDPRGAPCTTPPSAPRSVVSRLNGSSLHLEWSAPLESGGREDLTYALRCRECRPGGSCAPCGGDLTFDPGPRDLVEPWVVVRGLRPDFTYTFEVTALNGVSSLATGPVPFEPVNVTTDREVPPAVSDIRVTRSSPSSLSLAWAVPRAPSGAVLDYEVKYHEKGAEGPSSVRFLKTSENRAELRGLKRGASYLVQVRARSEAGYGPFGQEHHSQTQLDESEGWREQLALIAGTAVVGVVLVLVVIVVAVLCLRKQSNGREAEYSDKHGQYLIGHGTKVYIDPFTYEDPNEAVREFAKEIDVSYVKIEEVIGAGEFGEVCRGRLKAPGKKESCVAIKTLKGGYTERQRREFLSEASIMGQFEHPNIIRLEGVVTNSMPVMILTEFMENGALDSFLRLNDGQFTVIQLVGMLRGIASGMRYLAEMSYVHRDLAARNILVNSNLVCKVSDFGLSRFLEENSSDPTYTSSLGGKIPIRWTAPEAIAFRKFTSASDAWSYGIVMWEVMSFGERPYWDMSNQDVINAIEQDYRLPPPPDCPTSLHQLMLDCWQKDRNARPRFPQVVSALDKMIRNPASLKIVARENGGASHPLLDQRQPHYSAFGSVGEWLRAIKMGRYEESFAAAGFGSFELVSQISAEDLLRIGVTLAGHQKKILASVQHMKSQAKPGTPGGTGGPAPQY
As to conditions: at 0.1 µM.

The target of assay [5] is T3, Ephrin type-B receptor 4 (Homo sapiens). As to conditions: at 1 µM.
Assay [6] addresses Receptor tyrosine-protein kinase erbB-2 (Homo sapiens) (UniProt P04626). As to conditions: at 0.1 µM.
Assay [7] has the same target. The settings on record: at 1 µM.
The target in assay [8] is Receptor tyrosine-protein kinase erbB-4 (Homo sapiens) (UniProt Q15303). As to conditions: at 0.1 µM.
Assay [9] shares this target. As to conditions: at 1 µM.
In assay [10] the target is Tyrosine-protein kinase Fer (Homo sapiens) (UniProt P16591). The settings on record: at 0.1 µM.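 Further: reported figures are averaged percent inhibition of FER.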
Tyrosine-protein kinase Fer (Homo sapiens), sequence (P16591 whole entry, looked up): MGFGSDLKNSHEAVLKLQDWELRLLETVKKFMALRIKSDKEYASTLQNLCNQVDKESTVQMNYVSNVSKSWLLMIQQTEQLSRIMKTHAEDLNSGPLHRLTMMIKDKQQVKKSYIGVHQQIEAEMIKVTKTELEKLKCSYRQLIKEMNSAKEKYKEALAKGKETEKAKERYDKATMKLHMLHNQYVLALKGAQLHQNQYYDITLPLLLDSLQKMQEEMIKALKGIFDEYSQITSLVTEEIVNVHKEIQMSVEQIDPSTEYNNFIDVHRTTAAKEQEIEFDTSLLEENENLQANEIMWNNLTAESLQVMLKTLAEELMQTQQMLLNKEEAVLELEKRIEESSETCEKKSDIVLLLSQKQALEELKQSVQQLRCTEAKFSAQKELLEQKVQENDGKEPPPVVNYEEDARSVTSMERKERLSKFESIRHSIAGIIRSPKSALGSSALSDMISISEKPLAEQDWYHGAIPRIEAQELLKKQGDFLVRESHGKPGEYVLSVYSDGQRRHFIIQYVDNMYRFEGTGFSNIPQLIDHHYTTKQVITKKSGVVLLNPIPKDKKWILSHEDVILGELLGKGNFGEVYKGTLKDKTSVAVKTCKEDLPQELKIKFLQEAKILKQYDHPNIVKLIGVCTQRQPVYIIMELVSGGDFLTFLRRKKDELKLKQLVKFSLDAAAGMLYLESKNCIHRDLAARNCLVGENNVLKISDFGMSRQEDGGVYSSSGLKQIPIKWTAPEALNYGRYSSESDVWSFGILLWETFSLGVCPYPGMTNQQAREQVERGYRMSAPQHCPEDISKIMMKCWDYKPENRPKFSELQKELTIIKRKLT

Receptor tyrosine-protein kinase erbB-2 (Homo sapiens), sequence (P04626 whole entry): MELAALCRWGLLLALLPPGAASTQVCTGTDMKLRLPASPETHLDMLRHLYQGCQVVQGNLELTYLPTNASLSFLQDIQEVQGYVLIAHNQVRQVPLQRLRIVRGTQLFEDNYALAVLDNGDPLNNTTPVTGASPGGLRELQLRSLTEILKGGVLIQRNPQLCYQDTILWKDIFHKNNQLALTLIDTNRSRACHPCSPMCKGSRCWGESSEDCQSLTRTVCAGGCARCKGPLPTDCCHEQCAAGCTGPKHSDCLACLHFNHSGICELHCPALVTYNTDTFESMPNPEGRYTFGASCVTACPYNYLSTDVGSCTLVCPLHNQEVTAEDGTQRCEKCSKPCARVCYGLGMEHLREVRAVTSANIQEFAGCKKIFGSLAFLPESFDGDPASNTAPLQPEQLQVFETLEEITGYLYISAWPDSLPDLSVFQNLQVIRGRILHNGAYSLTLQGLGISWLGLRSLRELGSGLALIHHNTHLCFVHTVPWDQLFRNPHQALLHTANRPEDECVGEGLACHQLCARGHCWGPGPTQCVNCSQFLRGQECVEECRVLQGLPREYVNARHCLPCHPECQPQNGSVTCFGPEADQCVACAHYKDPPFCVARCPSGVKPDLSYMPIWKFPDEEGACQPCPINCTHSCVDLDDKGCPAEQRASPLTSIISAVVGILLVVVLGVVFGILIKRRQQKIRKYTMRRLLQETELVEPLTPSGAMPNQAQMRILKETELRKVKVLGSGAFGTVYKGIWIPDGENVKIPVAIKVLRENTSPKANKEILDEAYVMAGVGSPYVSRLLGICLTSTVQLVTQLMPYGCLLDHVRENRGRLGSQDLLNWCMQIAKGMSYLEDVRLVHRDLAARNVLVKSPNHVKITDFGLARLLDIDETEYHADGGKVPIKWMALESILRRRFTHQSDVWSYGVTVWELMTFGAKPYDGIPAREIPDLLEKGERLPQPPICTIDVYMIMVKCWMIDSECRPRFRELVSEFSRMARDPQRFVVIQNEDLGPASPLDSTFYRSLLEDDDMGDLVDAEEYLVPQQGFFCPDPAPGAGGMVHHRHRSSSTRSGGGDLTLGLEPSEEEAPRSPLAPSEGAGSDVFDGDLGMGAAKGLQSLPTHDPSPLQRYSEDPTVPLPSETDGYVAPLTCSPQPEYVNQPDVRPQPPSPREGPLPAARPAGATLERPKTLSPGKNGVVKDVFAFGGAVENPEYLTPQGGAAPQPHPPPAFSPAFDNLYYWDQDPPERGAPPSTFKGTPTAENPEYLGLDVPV
Receptor tyrosine-protein kinase erbB-4 (Homo sapiens), sequence (Q15303 whole entry): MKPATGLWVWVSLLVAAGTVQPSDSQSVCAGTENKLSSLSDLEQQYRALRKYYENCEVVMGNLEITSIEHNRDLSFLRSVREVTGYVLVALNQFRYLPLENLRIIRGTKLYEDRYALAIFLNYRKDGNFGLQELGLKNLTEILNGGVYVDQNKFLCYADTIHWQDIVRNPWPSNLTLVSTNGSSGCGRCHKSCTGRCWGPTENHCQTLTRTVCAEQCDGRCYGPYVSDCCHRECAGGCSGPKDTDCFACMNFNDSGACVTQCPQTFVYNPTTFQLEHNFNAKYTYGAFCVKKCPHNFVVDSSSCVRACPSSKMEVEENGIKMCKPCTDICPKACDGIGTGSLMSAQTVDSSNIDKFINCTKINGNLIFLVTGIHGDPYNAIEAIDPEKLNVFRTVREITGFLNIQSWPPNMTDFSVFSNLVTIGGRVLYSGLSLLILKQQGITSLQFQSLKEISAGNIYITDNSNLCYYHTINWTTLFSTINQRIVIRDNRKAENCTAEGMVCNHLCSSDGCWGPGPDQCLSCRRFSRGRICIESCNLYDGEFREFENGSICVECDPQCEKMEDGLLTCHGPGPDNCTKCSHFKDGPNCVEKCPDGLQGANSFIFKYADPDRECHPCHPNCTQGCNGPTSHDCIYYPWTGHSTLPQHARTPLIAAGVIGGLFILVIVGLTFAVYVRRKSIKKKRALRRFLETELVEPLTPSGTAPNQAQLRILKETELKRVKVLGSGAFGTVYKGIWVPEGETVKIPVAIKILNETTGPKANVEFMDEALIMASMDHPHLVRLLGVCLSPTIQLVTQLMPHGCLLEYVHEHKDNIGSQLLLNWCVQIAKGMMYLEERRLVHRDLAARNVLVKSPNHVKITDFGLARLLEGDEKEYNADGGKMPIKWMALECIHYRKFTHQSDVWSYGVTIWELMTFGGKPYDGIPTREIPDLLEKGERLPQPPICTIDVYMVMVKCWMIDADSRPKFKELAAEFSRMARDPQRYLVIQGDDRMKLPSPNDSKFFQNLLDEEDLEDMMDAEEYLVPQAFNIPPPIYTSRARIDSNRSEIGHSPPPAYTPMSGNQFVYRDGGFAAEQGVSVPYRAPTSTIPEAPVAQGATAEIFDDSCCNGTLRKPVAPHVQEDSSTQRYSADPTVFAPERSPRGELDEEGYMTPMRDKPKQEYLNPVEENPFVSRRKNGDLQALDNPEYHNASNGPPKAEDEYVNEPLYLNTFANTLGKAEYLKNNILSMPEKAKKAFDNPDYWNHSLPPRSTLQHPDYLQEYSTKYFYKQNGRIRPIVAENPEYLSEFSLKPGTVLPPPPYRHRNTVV

`NCc1ccc(-c2nc(-c3ccc(Cl)c(O)c3)c(-c3ccncc3)[nH]2)cc1`: the inhibition was 8.63% in [1]; 5.47% in [2]; 12.8% in assay [3]; 3.82% in [4]; 9.77% in assay [5]; -0.58% in assay [6]. For the same compound, the inhibition in [7] was -0.9%; in [8], 11.1%; in assay [9] it was 28.9%; in assay [10], 0.8%.

Consider `COc1ccc(-c2coc3ncnc(N)c23)cc1`, for which the inhibition in [1] was 7.88%; in assay [2], 6.18%; in assay [3] it was 5.65%; in [4], 2.3%; in assay [5] it was 3.43%; in [6] it was 0.31%. For the same compound, the inhibition in assay [7] was -4.24%; in assay [8], 9.06%; in assay [9], 15.5%; in assay [10] it was 6.86%.

Regarding `CNC(=O)c1cncc(/C=C/c2c(Cl)cccc2Cl)c1`, the inhibition in [1] is 29.2%; in assay [2] it was -2.12%; in assay [3], 2.92%; in [4], 2.4%; in assay [5], 74.1%; in [6], 3.2%. Moreover, the inhibition in [7] was 3.13%; in assay [8], -0.22%; in [9], 8.83%; in assay [10] it was 0.6%.

Take `Cc1ccc(C(=O)NC2CCCCC2)cc1-c1ccc(C(=O)NCC2CC2)cc1`: the inhibition in assay [1] is 7.74%; in assay [2] it was 5.37%; in [3], 1.76%; in assay [4] it was 1.61%; in assay [5] it was 0.58%; in assay [6], -0.05%. The inhibition in assay [7] was -2.24%; in assay [8], 13.3%; in assay [9], 17.9%; in assay [10], 5.55%.

For the compound `NC(=O)c1ccc(-c2nc(-c3ccccn3)c(-c3ccc4c(c3)OCO4)[nH]2)cc1`, the inhibition in [1] is 6.48%; in assay [2], 4.63%; in assay [3], 1.89%; in assay [4], 3.74%; in assay [5], 1.95%; in assay [6], 2.99%. Also, the inhibition in [7] came out at 0.42%; in assay [8], 7.53%; in assay [9], 11.4%; in assay [10], 1.79%.

For `Cn1cc(C=C2C(=O)Nc3cccnc32)c2ccccc21`, the inhibition is 12% in [1]; 4.59% in assay [2]; -0.71% in [3]; 0.9% in assay [4]; 5.16% in assay [5]; 0.95% in assay [6]. Moreover, the inhibition was 3.11% in assay [7], 9.66% in assay [8], 9.14% in [9] and 0.48% in assay [10].

On to `CC1=C(C(=O)Nc2ccc3[nH]ncc3c2)C(c2ccc(F)cc2)NC(=O)N1` (stereo not given), for which the inhibition in [1] is 5.02%; in assay [2], 3.4%; in assay [3], 1.2%; in assay [4] it was -1.65%; in assay [5] it was 0.92%; in [6] it was -0.29%. Besides, the inhibition was -0.74% in assay [7], 4.16% in assay [8], 5.19% in assay [9] and 0.09% in assay [10].

In the case of `CCn1c(-c2nonc2N)nc2cncc(C(=O)N3CCNCC3)c21`, the inhibition in assay [1] worked out at 7.73%; in [2] it was 3.36%; in assay [3] it was 3.77%; in assay [4] it was 2.94%; in assay [5], 3.87%; in assay [6] it was 38.2%. Also, the inhibition in assay [7] worked out at 2.97%; in [8], 9.03%; in [9], 10.6%; in [10], 1.53%.
